# CHX counter: affects cycloheximide protein synthesis inhibition readout, counter-screen; cell reporter, cycloheximide protein synthesis inhibition counterscreen; max response, %; 12% of 300,000 active; in the data active = max response mostly above about 13%, no sharp cut-off; inactive = mostly below about 14%; also: read at 38.3 µM for the half of the compounds with a filed dose
# Pf growth 48h: inhibits P. falciparum growth in the first generation, 48 h; P. falciparum luciferase growth in erythrocytes, 48 h; AID 504832; Potency, µM (top dose mostly 28.7 µM), hits mostly inhibitors; 5.9% of 310,000 active; active = well fitted inhibition curve with a large enough effect; inconclusive = small, poorly fitted or top-dose-only effect, or another doubt; inactive = no such curve, though single readings can be large or run the other way
#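 Here the parasites carry a stable luciferase gene and grow inside erythrocytes in Albumax-based RPMI medium with compound for one erythrocytic cycle. Activity is scored as loss of luminescent signal.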
# Shiga inhibitor: inhibitors of Shiga toxin in Vero cells | Vero cells, Shiga toxin protein synthesis inhibition reporter | inhibition, % at 38.7 µM | 9.2% of 290,000 active | AID 2315; in the data active = inhibition mostly above about 28%, no sharp cut-off; inactive = mostly below about 43%
# NS1 function inh: inhibitors of influenza NS1 protein function. 0.4% of 270,000 active. Potency, µM (series often up to 46.1 µM); also: actives are rising curves; nearly all actives have a fitted effect of over 50% in size
#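 A cell-based growth assay was used: compounds that relieve NS1-induced slow growth of budding yeast raise OD600. Assay medium was yeast nitrogen base with ammonium sulphate and -URA supplement, pH 6.0, with 2% galactose.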
# Pf growth 96h: P. falciparum growth inhibition at 96 hours | Potency, µM (series often up to 28.7 µM), actives largely listed as inhibitors | P. falciparum luciferase reporter growth, 96 h | 6.9% of 320,000 active; active = well fitted inhibition curve with a large enough effect; inconclusive = small, poorly fitted or top-dose-only effect, or another doubt; inactive = no such curve, though single readings can be large or run the other way
#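 Compounds incubated with erythrocytes infected by luciferase-expressing P. falciparum (2% hematocrit, 0.05% parasitemia final) for 96 hours, 37 C in 5% CO2. Growth inhibition scored as decreased luciferase luminescence.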
# SARS PLP yeast: SARS-CoV PLP inhibition in yeast; Potency, µM (highest dose often 32.9 µM), hits mostly activators; AID 485353; 0.19% of 330,000 active; S. cerevisiae expressing SARS-CoV PLpro, growth rescue; also: nearly all actives have a fitted effect of over 55% in size
# A number is an active result; i = inactive; ? = inconclusive; nt = no result shown; [ ] = another dose, or the depositor's remark. Hits are enriched below; roughly 21% of the tested compounds scored in any of these assays. Unless noted, calls follow the shape of the full dose curve.
SMILES,CHX counter,Pf growth 48h,Shiga inhibitor,NS1 function inh,Pf growth 96h,SARS PLP yeast
Cc1ccnc(NC(=O)CS(=O)(=O)c2ccccc2)c1,i,i,89,i,i,i
COC(=O)Cc1c(C)c2ccc(OCC(C)=O)c(C)c2oc1=O,42.7,i,91.6,i,nt,i
CCOc1cc(CNC(C)(C)C)ccc1OCC(=O)Nc1cccc(C(F)(F)F)c1,i,6.57µM,i,i,i[1.15 µM],i
COCc1cc(C)nc(SCC(=O)Nc2ccc(C)c(C)c2)c1C#N,44,i,98,i,i,i
CCOc1ccccc1NC(=O)CSc1nnc2c(CC)c(C)nc(N)n12,i,i,i,i,nt,i
CN(C)CCNC(=O)/C(=C/c1ccc(-c2cccc(Cl)c2)o1)NC(=O)c1ccccc1,i,13µM,i,i,i,i
O=C1N=c2ccccc2=C1c1sc(NS(=O)(=O)c2ccccc2)nc1O,i,i,i,nt,i,i
C=CCNC(=S)/N=c1/scc(C)n1C,19,i,i,i,i,i
C/C(=N/Nc1nc(C)cc(C)n1)c1ccc(Br)cc1,i,?,nt,i,i,i
COCCNC(=S)Nc1ccc2nc(N3CCCC3)cc(C)c2c1,i,?,i,i,?,i
NC(=O)[C@H]1CCCN1C(=O)[C@H](Cc1cnc[nH]1)NC(=O)[C@@H]1CCC(=O)N1,i,nt,i,nt,nt,nt
CCS(=O)CCSc1nc2ccccc2s1 (configuration not stated),32,i,121,i,i,i
COc1cccc(NC(=O)N(CCCN2CCOCC2)C(C)c2cc3ccccc3o2)c1 (configuration not stated),i,nt,i,i,12µM,i[6.58 µM]
O=C(O)Cc1ccc(C(=O)c2ccccc2F)s1,i,nt,i,i,i,i
CC(C)c1onc(C(=O)NC2CCCC2)c1[N+](=O)[O-],i,?,i,nt,?,i
O=C(COc1ccc(S(=O)(=O)N2CCCCC2)cc1Cl)N1CCOCC1,i,i,i,i,i,i
Cc1[nH]nc(SCC(=O)N2CCCCCC2)c1[N+](=O)[O-],i,i,i,i,i,i
Cc1c(Cl)cccc1NC(CC(=O)c1ccccc1)C(=O)OCC(=O)c1cccs1 (configuration not stated),23.3,i,80.8,i,i,i
COc1ccccc1CNC(=O)[C@H](Cc1c[nH]c2ccccc12)NC(=O)[C@@H]1Cc2ccccc2CN1,i,?,i,i,10.4µM,i
CCOC(=O)C1=C(N)OC2=C(C(=O)CC(C)(C)C2)C1c1ccccc1OCC#N (configuration not stated),i,i,i,i,nt,i
N#C/C(=N\Nc1ccccc1[N+](=O)[O-])C(=N)N1CCCCC1,30.6,i,66.9,nt,i,i
COc1ccc(CNC(=O)Cn2nc(C(F)(F)F)cc2C)cc1,i,i,i,i,13.1µM,i
Cc1ccc(-c2cccc(C(=O)NCCc3ccccc3)n2)c2ccccc12,i,i,i,i,i,i
O=C(N/N=C/c1cccc(O)c1)C(=O)N1CCCCCC1,i,i,i,i,?,i
CC(C)(C)OC(=O)NCCCCCNC(=O)c1[nH]cnc1C(=O)NC1CCN(C(=O)OC(C)(C)C)CC1,nt,9.28µM,nt,nt,2.08µM,i
SMILES,CHX counter,Pf growth 48h,Shiga inhibitor,NS1 function inh,Pf growth 96h,SARS PLP yeast
Cc1ccc(S(=O)(=O)NCc2ccccc2)s1,i,i,i,i,i,i
COc1ccc(N2CCN(C(=O)c3ccc(CNc4c(N5CCOCC5)c(=O)c4=O)cc3)CC2)cc1,i,?,i,i,i,i
C=C(C)C1Cc2c(C)nn(-c3nc(C)cc(C)n3)c2C1 (configuration not stated),i,?,i,i,13µM,i
CCCC(=O)n1nc(-c2ccc(Cl)cc2)nc1SC,23,i,67,i,nt,i
CN(C)CCCN(C(=O)c1cc(-c2cccs2)nc2ccccc12)c1nc2c(F)cccc2s1,i,?,i,i,?,i
CC(C)CCN1CC(O)=C(c2nc3ccccc3[nH]2)C1=N,16.7,i,i,i,nt,i
O=C(/C=C/c1ccccc1)Nc1cccc(S(=O)(=O)Nc2ccccc2F)c1,i,i,39,i,i,i
COc1ccc(N(CC(=O)NC2CCCC2)C(=O)c2ccc(N3CCCCC3)nc2)cc1,i,9.28µM,i,i,?,i
Cc1ccc(C(=O)CCC(=O)N2CCN(C(=O)c3ccco3)CC2)cc1,i,i,i,i,i,i
Cc1ccc(NC(=O)Cn2c(/C=C/c3ccccc3)nc3ccccc32)cc1C,18.5,?,i,i,i,i
CC(=O)c1cccc(NC(=O)c2cc(-c3ccncc3)nc3ccccc23)c1,nt,12µM,nt,nt,?,i
CCOc1ccccc1NC(=O)[C@@H](NC(=O)c1ccccc1F)C(C)C,i,i,i,i,i,i
CC(C)c1ccc2oc(=O)cc(CN3CCN(c4ccc(F)cc4)CC3)c2c1,i,13µM,i,i,nt,?
O=C(CCS(=O)(=O)c1ccc(Br)cc1)Nc1ccc2c(c1)OCO2,14.8,i,i,i,0.465µM,i
COc1ccc(-c2nnc3n2N=C(c2cc(OC)ccc2OC)CS3)cc1,i,nt,i,nt,nt,nt
C(=N\Nc1nn[nH]n1)/c1ccccc1,i,nt,i,i,i,i
CC1(O)c2ccccc2C(=O)N1Cc1ccccc1 (configuration not stated),i,i,i,i,i,i
Cc1ccc(C(=O)OCC(=O)NCCC2=CCCCC2)s1,i,i,i,i,i,i
Cc1ccc(-c2csc3ncn(Cc4ccc(C(=O)O)cc4)c(=O)c23)cc1C,i,i,i,i,12µM,i
CCOc1ccccc1-c1ccc(C(=O)NCc2ccccc2)o1,i,?,i,i,7.38µM,i
Nc1c(Cl)ncnc1N/N=C/c1cccnc1,15,i,i,i,i,i
CCc1ccccc1NS(=O)(=O)c1ccc2c(c1)NC(=O)CC(=O)N2,i,i,i,i,i,i
CCN(CC)c1ccc(S(=O)(=O)N(CC)CC)cc1NC(=O)C1CCCC1,i,14.7µM,i,i,?,i
COc1ccc(CN(CCc2ccccc2)Cc2ccccc2)cc1OC,i,8.3µM,i,i,?,i
COC(=O)c1ccccc1NC(=O)C(C)Oc1ccccc1 (configuration not stated),i,7.38µM,i,i,i,i
SMILES,CHX counter,Pf growth 48h,Shiga inhibitor,NS1 function inh,Pf growth 96h,SARS PLP yeast
COc1ccc(CC(=O)NNC(=O)COc2ccc(C)cc2)cc1S(=O)(=O)N1CCOCC1,nt,i,nt,nt,i,i
CC(C)(C)OC(=O)N[C@@H](Cc1ccccc1)[C@H](O)c1ccco1,20,i,i,i,i,i
COc1ccc(S(=O)(=O)N2CCOC23CCN(S(=O)(=O)c2ccc(Cl)cc2)CC3)cc1,nt,12µM,nt,nt,?,i
O=C(CSc1ncccc1-c1nc2ccccc2[nH]1)NC1CC1,i,i,i,i,i,i
CSc1c(C#N)sc(=S)n1-c1ccc(C)cc1,i,?,i,i,10µM,i
COc1ccccc1OCCNC(=O)CSC(=S)N1CCCC1,nt,i,nt,nt,i,i
